Assay outcomes deposited in PubChem BioAssay by National Center for Advancing Translational Sciences (NCATS).
Most compounds without a hit are left out; they make up all but 19% or so of the library.
DT40 TDP1 no CPT – qHTS for Inhibitors of human tyrosyl-DNA phosphodiesterase 1 (TDP1): qHTS in cells in absence of CPT; DT40 Tdp1-/- hTDP1 cells, no CPT, ATP luminescence, 48 h; Potency, µM (doses to about 46.2 µM), hits mostly inhibitors; actives 15% (n = 420,000); note: nearly all actives have a fitted effect of over 55% in size
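No-CPT arm: Tdp1-/-;hTDP1 DT40 cells (400/well) plus compounds, incubated ≥48 hr at 37 °C. Readout CellTiter-Glo luminescence.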
IL1B secr inh – blocks inflammasome-driven IL-1 beta release | THP-1 LPS/ATP IL-1B secretion, AlphaLISA, 16 h; hits give low values | activity change, % at 57.5 µM | actives 4.7% (n = 360,000); in the data active = activity change below about -50%; inconclusive = mostly about -30% to -49%
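Secreted IL-1B measured by AlphaLISA bead assay after 16 h compound exposure of THP-1 cells; compounds (final up to 57.5 uM) added 1 h before LPS (250 ng/mL) and ATP (1.25 mM) stimulation; lower signal means less secretion.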
DT40 TDP1 CPT – growth inhibition of DT40 Tdp1-/-;hTDP1 cells with camptothecin (screen for TDP1 inhibitors). chicken DT40 Tdp1-/-;hTDP1 cells + 20 nM CPT, ATP luminescence, 48 h. Potency, µM (highest dose often 46.2 µM), usual class: inhibitors. actives 12% (n = 420,000); note: nearly all actives have a fitted effect of over 55% in size
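Cell growth measured by CellTiter-Glo luminescence after a minimum 48 h, 37 C compound exposure with 20 nM CPT in Tdp1-knockout DT40 cells stably expressing hTDP1, seeded 400/well; qHTS titration format.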
HT1080NT lethal – kills 2HG-producing HT-1080-NT fibrosarcoma cells; Potency, µM (top dose mostly 46.1 µM), most hits filed as cytotoxic; AID 686970; HT-1080-NT fibrosarcoma viability, CellTiter-Glo ATP luminescence, 48 h; actives 1.6% (n = 360,000);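 note: NT is the 2HG producing partner of a matched IDH1 knockdown line; nearly all actives have a fitted effect of over 55% in size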
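Fibrosarcoma NT cells, 750 per well in 5% FBS RPMI, were exposed to compound for 48 hours. Viability: CellTiter-Glo luminescence.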
HT1080 IDH1KD tx – kills HT-1080 cells with IDH1 knockdown; HT-1080 IDH1 knockdown viability, ATP luminescence, 48 h; Potency, µM (doses to about 46.1 µM), actives largely listed as cytotoxic; actives 2% (n = 360,000); AID 686971
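Using the IDH1-knockdown HT-1080 line run in the same batch and compound series as the NT line, viability after 48 h at 37 °C was determined by CellTiter-Glo luminescence and expressed as % activity.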
Numbers stand for hits; . = inactive; ? = inconclusive; / = not tested or not shown. Unless noted, calls come from the whole dose curve; as a rule, active = well fitted curve in the direction sought with a large enough effect; inconclusive = small, poorly fitted or top-dose-only effect, or another doubt; inactive = no such curve, though single readings can be large; an effect the other way counts as inactive or inconclusive.

SMILES	DT40 TDP1 no CPT	IL1B secr inh	DT40 TDP1 CPT	HT1080NT lethal	HT1080 IDH1KD tx
COc1cccc(NC(=O)C(Sc2nnc(Nc3ccccc3C)s2)c2ccccc2)c1 (centres undefined)	21µM	-51	16µM	.	?
CC1CCC(N(C)C(=O)CN2C(=O)NC(c3ccccc3)(c3ccccc3)C2=O)CC1 (centres undefined)	?	.	23µM	.	.
CC1CCC(C(C)C)C(OCC(O)CN2CCOCC2)C1 (centres undefined)	.	.	.	.	.
COc1cccc(NC(=O)C(Cc2ccccc2)n2cccc2)c1 (centres undefined)	.	-73	.	.	.
O=C1C(=Cc2cccc(Cl)c2)Cc2ccccc21	?	.	?	.	.
CCOC(=O)c1ccc(NC(=O)c2cc(S(=O)(=O)N3CCOCC3)ccc2O)cc1	21µM	.	?	.	.
CCN(Cc1ccccc1)S(=O)(=O)c1ccc(F)cc1	.	.	.	.	.
O=C(COC(=O)CC1CCCC1)Nc1ccc(Br)cc1F	.	.	.	.	.
Cc1cccc2cc3c(NC(=O)C(C)(C)C)nn(CC(C)C)c3nc12	?	.	.	.	.
CC(C)(C)OC(=O)N(CCc1ccccc1)Cc1ccccc1OCc1cccc(NC(=O)C2CC2)c1	?	.	?	.	.
Cc1cccc(C)c1Nc1nnc(SCC(=O)Nc2ncc(C(F)(F)F)cc2Cl)s1	.	.	2.1µM	?	.
CC(=O)NCCNC(=O)C1Cc2c(-c3ccc4c(c3)OCO4)ccnc2O1 (centres undefined)	.	.	.	.	.
CCCC[C@@H]1CNC(=S)N1CC1CCCCC1	?	.	?	.	.
Cc1cc(C)cc(NC(=O)Cn2nnc(-c3ccccc3F)n2)c1	?	/	.	/	/
COc1ccc(C(=O)c2sc(Nc3ccc(NC(C)=O)cc3)nc2C)cc1	16µM	.	29µM	.	.
C=CCNC(=O)c1c(N)n(-c2ccc3c(c2)OCO3)c2nc3ccccc3nc12	13µM	.	12µM	.	.
O=S(=O)(CC(CN1CCOCC1)N1CCOCC1)c1ccccc1 (centres undefined)	.	.	.	.	.
COc1ccc(C)cc1NC(=O)c1cccc(C(=O)Nc2cc(C)ccc2OC)c1	10µM	?	15µM	.	.
O=C(CSc1ccc(-c2ccccn2)nn1)Nc1nccs1	.	.	.	.	.
C[C@@H]1CCCCO[C@@H](CN(C)C(=O)Cc2ccccc2)[C@@H](C)CN([C@H](C)CO)C(=O)c2cc(NC(=O)C3CCCCC3)ccc2O1	.	.	?	.	.
Cc1ccc(C2=NNC(=Nc3ccc(F)cc3)SC2)cc1	?	-74.3	?	?	?
Cc1nc(-c2cccc(NS(=O)(=O)c3cccc4ccccc34)c2)cs1	.	.	.	.	?
COc1ccc(CCNC(=O)Cn2c(=O)c3cccn3c3ccccc32)cc1OC	23µM	/	?	/	/
Cc1ccc(CN(Cc2ccccc2)C(=S)Nc2ccccc2C)o1	?	.	?	.	.
O=C1NC[C@H](c2ccccc2)OC(=O)[C@@H](Cc2ccc(F)cc2)C/C=C\C[C@H]1CC(=O)N(CCO)Cc1ccccc1	?	.	8.2µM	?	?
SMILES	DT40 TDP1 no CPT	IL1B secr inh	DT40 TDP1 CPT	HT1080NT lethal	HT1080 IDH1KD tx
Cn1c(=O)c(CCc2ccccc2)nc2cnc(N3CCNCC3)nc21	9.2µM	/	?	/	/
CCCN=C1N(CC)C[C@@H]2[C@@H]3C(=O)N(C)C(=O)[C@@H]3[C@](CC)(C(=O)OC)N12	.	.	.	.	.
CCOc1ccc(OCC)c(S(=O)(=O)n2ccnc2C)c1	.	.	.	.	.
CCCc1noc2c1C(c1cc(Br)ccc1F)C(C#N)=C(N)N2 (centres undefined)	?	.	?	.	.
COc1ccc(-c2nc(CSCC(=O)N3CCN(c4ccccc4F)CC3)c(C)o2)cc1	8.2µM	/	16.4µM	/	/
O=C(C1CC1)N1CCN(c2nc3c(F)cc(F)cc3s2)CC1	15µM	/	?	/	/
CSc1ccccc1C(=O)N1CCOCC1	.	.	.	.	.
Cc1ccc(C(=O)NCCN(C)C)cc1C	.	.	.	.	.
CC(Oc1ccccc1)C(=O)N1CCC2(CC1)CC(=O)c1ccccc1O2 (centres undefined)	?	.	?	.	.
COc1cccc(NC(=O)COc2ccc3c(c2)CCC3)c1	.	.	.	.	.
C=C(NC(=O)C(=C)NC(=O)c1csc(C2=NC3c4csc(n4)C4NC(=O)c5csc(n5)C(C(C)(O)C(C)O)NC(=O)C5CSC(=N5)C(=CC)NC(=O)C(C(C)O)NC(=O)c5csc(n5)C3(CC2)NC(=O)C(C)NC(=O)C(=C)NC(=O)C(C)NC(=O)C(C(C)CC)NC2C=Cc3c(C(C)O)cc(nc3C2O)C(=O)OC4C)n1)C(N)=O (centres undefined)	5.2µM	/	4.1µM	/	/
Cn1cc(/C=N/n2cnc3scc(-c4ccc(Cl)cc4)c3c2=O)c2ccccc21	0.82µM	.	0.58µM	?	0.46µM
COc1cccc(CN(C)C(=O)c2ccc(NS(=O)(=O)c3ccc4[nH]c(=O)[nH]c4c3)cc2)c1OC	.	.	.	.	.
CCN(CC)CCC(=O)N1c2ccccc2Sc2ccc(C(F)(F)F)cc21	.	/	.	/	/
O=C(NCCCO)c1cc2c(cn1)[nH]c1ccccc12	.	?	.	.	.
COc1cc(Cl)c(S(=O)(=O)NCCCn2ccnc2)cc1Cl	.	.	.	.	.
N#CCc1ccc(OCCCN2CCC(C(O)(c3ccccc3)c3ccccc3)CC2)cc1	21µM	?	23µM	21µM	?
COc1ccc(/C=C2\CN(Cc3ccccc3)C/C(=C\c3ccc(OC)cc3)C2=O)cc1	16µM	.	10µM	?	23µM
Cc1ccc(C2CC(c3ccccc3C)n3nc(N)nc3N2)cc1 (centres undefined)	.	.	.	.	.
CN1CC=C2C(C#N)=C(N)C(C#N)(C#N)C(c3cccc(Cl)c3Cl)C2C1 (centres undefined)	?	-103	23µM	.	.
CCn1nc(C(=O)Nc2nc(-c3ccccn3)cs2)c2ccccc2c1=O	3.26µM	.	2.91µM	.	.
COc1ccc(/C=N/n2cnc3c([nH]c4ccc(C)cc43)c2=O)cc1CN1CCCC1	7.31µM	-102.1	5.17µM	.	.
O=C(NN1CCN(Cc2ccccc2Cl)CC1)c1ccc(Cl)cc1	12µM	.	?	.	.
O=C(CCS(=O)(=O)c1ccc(Br)cc1)N1CCN(c2ccc(Cl)cc2)CC1	15µM	.	?	.	.
CC1(C(=O)Nc2cnc3ccccc3c2)CCN1C(=O)C/C=C/c1ccccc1 (centres undefined)	6.5µM	.	3.3µM	.	.
Cc1cccc(NC(=O)CCS(=O)(=O)c2cc3c(cc2Cl)NC(=O)CO3)c1	?	.	18.4µM	.	.
Cc1ccccc1CN1[C@@H](C(C)C)COCCS1(=O)=O	.	.	.	.	.
